Measurements: PubChem BioAssay (Tox21)
Results filed as inconclusive are left out. Entries that show only a call come without a potency. Activity calls are given as the source filed them. The call rests on the fitted dose curve.

Test: qHTS assay to identify small molecule agonists of the progesterone receptor (PR) signaling pathway - cell viability counter screen (AID 1346799); further: nearly all actives have a fitted effect of over 45% in size
Settings: PR-UAS-bla HEK293T viability, CellTiter-Glo luminescence, 16 h; series mostly up to 92.4 µM
Source text: National Center for Advancing Translational Sciences [NCATS]
NIH Chemical Genomics Center [NCGC]
U.S. Environmental Protection Agency [EPA]
National Institutes of Environmental Health Sciences [NIEHS]
National Toxicology Program [NTP]
U.S. Food and Drug Administration [FDA]
Progesterone receptor (PR), a nuclear hormone receptor, plays an important role in development, metabolic homeostasis and reproduction. It is activated by the steroid hormone progesterone. Endocrine disrupting chemicals (EDCs) and their interactions with steroid hormone receptors like PR causes disruption of normal endocrine function. To identify the compounds that stimulate PR signaling, a PR-UAS-bla GripTite cell line i.e. PR-UAS-bla HEK293T (Invitrogen, Carlsbad, CA, USA) containing a beta-lactamase reporter gene under the control of an UAS response element was used to screen Tox21 10K compound library. The cytotoxicity of the Tox21 compound library against the PR-bla cell line was tested in parallel by measuring the cell viability using CellTiter-Glo assay in the same wells.
Tox21 Assay Protocol Summary:
PR-UAS-bla HEK293T cells were dispensed at 3,000 cells/5 uL of assay medium containing 2% charcoal stripped FBS per well into black wall/clear-bottom 1536-well plates using a Multidrop Combi (ThermoFisher Scientific, Waltham, MA) dispenser. After the assay plates were incubated at a 37C and 5% CO2 for 6 hr, 23 nL of compounds dissolved in DMSO, positive controls or DMSO only was transferred to the assay plate by a Pintool station (Kalypsys, San Diego, CA). The plates were incubated at 37C and 5% CO2 for 16 hr. Then 1 uL of LiveBLAzer B/G FRET substrate was added using a Flying Reagent Dispenser (FRD, Aurora Discovery, San Diego, CA), the plates were incubated at room temperature for 2 hours, and fluorescence intensity was measured by an Envision plate reader (PerkinElmer, Shelton, CT). For cell viability readout that measures cytotoxicity, 4 uL/well of CellTiter-Glo reagent was added into the assay plates using a FRD. After 30 min incubation at room temperature, the luminescence intensity in the plates was measured using a ViewLux (PerkinElmer) plate reader.
Potency means the concentration at half of the fitted maximal effect.

Structure (SMILES)	Potency
O=C(O)c1ccc(Cl)c(Cl)c1	inactive
Cc1onc(-c2ccccc2Cl)c1C(=O)N[C@@H]1C(=O)N2[C@@H]1SC(C)(C)[C@@H]2C(=O)O	inactive
CSc1cnc(C)cn1	inactive
CCOC(=O)c1nc(C(Cl)(Cl)Cl)n(-c2ccc(Cl)cc2Cl)n1	61.1 µM (active)
O=c1[nH]cnc2nc[nH]c12	inactive
CN1CCC(Nc2ncc3ncnc(Nc4ccc(F)c(Cl)c4)c3n2)CC1	9.44 µM (active)
CCN(Cc1cccnc1)C(=O)c1cccc(Cl)c1[C@]1(C)C(=O)N(Cc2ccc(OC)cc2OC)c2ccc(Cl)cc21	inactive
CSc1ccc(C(=O)c2[nH]c(=O)[nH]c2C)cc1	inactive
O=S1(=O)CC(Cl)(Cl)C(Cl)(Cl)C1	12.2 µM (active)
CCCCCCCCOC(=O)c1ccc(O)cc1	inactive
O=[N+]([O-])c1cc(Cl)c(Cl)c(Cl)c1Cl	inactive
NC(=O)NS(=O)(=O)c1ccc(N)cc1	inactive
O=C(Oc1cccc2cccnc12)c1ccccc1	4.73 µM (active)
Oc1cc2ccccc2c2ccccc12	12.2 µM (active)
C[C@H]1[C@H]2CC[C@H]3[C@@H]4CC=C5C[C@@H](N(C)C)CC[C@]5(C)[C@H]4CC[C@]23CN1C	inactive
CCCCCCCCCCC=O	inactive
C[C@@H](NCCCc1cccc(C(F)(F)F)c1)c1cccc2ccccc12	23.7 µM (active)
CCCC1O[C@@H]2C[C@H]3[C@@H]4CCC5=CC(=O)C=C[C@]5(C)[C@H]4[C@@H](O)C[C@]3(C)[C@]2(C(=O)CO)O1 (stereo not given in full)	inactive
Cc1cc2c(cc1C(F)(F)F)N(C(=O)Nc1ccc(Oc3cccnc3C)nc1)CC2	inactive
OC1(c2ccc(Cl)c(C(F)(F)F)c2)CCN(CCCC(c2ccc(F)cc2)c2ccc(F)cc2)CC1	13.3 µM (active)

Structure (SMILES)	Potency
COc1ccc(-c2ccc3cc(C(=O)O)ccc3c2)cc1C12CC3CC(CC(C3)C1)C2	inactive
CN(C/C=C/C#CC(C)(C)C)Cc1cccc2ccccc12	13.3 µM (active)
On1ccccc1=S	0.959 µM (active)
CCOc1nc2cccc(C(=O)OC(C)OC(=O)OC3CCCCC3)c2n1Cc1ccc(-c2ccccc2-c2nn[nH]n2)cc1 (stereo not given)	19.3 µM (active)
Oc1ccc(N=Nc2ccccc2)cc1	inactive
ON=C1CCCC1	63.3 µM (active)
CC(C)(C)CC(C)(C)c1ccc(O)c(Cc2ccc(Cl)cc2Cl)c1	33.5 µM (active)
CNC(=O)c1ccccc1	inactive
CCCCCCOC(=O)c1ccc(O)cc1	inactive
OCCN1CCN(CC/C=C2/c3ccccc3Sc3ccc(C(F)(F)F)cc32)CC1	29.8 µM (active)
COc1cc(-c2nc(NC(=O)c3cc4cc(C)cc(C)c4n3CC(=O)O)sc2CCC2CCCCC2)c(OC)cc1Cl	11.2 µM (active)
O=c1[nH]sc2cc(Cl)ccc12	inactive
CC1=NC(C)OC1C (stereo not given)	inactive
CCCCc1oc2ccc(NS(C)(=O)=O)cc2c1C(=O)c1ccc(OCCCN(CCCC)CCCC)cc1	13.3 µM (active)
COc1cccc(N)c1	inactive
NNC(=O)c1cccc(C(=O)NN)c1	inactive
CCN(C(=O)N(CC)c1ccccc1)c1ccccc1	inactive
CCCCN(CCCC)C(=O)N(CCCC)CCCC	inactive
[Cl][Bi]([Cl])([c]1ccccc1)([c]1ccccc1)[c]1ccccc1	1.71 µM (active)
CCCN(CCC)C(=O)C(CCC(=O)OCCCN1CCN(CCOC(=O)Cc2c(C)n(C(=O)c3ccc(Cl)cc3)c3ccc(OC)cc23)CC1)NC(=O)c1ccccc1 (stereo not given)	inactive
